Measurements from the supplement of paper PMC10849652.
Targets with a hit are over-represented here; the source holds about 7,900 in all. About 0.6% of all pairs of compound and target were hits.

Compound: c1cn2cc(-c3ccc4cn[nH]c4c3)nc(Nc3ccc(N4CCOCC4)cc3)c2n1 [entospletinib]
Assay: log2 fold change, soluble protein after heating vs DMSO (PISA); higher = thermal stabilisation; K562 cells, 10 uM, 30 min; active = over 0.2 and 3.5 SD of the protein, either way, in both replicates (recomputed)
Procedure, shortened: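 Soluble protein was quantified by TMTpro 16plex LC-MS/MS after channel sums were equalised. It was obtained as the supernatant after 21,000xg for 90 min from pooled aliquots of K562 cells (2×10^6 cells/mL, 10 μM compound, 30 min) heated for 3 min across 48°C-58°C and extracted in PBS with 0.5% NP-40 at 4°C. Thermal stability values are relative to control samples and come from duplicates. They are given as log2 fold changes.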

Sequence of UniProt Q7Z5K2 (Q7Z5K2 whole entry, looked up): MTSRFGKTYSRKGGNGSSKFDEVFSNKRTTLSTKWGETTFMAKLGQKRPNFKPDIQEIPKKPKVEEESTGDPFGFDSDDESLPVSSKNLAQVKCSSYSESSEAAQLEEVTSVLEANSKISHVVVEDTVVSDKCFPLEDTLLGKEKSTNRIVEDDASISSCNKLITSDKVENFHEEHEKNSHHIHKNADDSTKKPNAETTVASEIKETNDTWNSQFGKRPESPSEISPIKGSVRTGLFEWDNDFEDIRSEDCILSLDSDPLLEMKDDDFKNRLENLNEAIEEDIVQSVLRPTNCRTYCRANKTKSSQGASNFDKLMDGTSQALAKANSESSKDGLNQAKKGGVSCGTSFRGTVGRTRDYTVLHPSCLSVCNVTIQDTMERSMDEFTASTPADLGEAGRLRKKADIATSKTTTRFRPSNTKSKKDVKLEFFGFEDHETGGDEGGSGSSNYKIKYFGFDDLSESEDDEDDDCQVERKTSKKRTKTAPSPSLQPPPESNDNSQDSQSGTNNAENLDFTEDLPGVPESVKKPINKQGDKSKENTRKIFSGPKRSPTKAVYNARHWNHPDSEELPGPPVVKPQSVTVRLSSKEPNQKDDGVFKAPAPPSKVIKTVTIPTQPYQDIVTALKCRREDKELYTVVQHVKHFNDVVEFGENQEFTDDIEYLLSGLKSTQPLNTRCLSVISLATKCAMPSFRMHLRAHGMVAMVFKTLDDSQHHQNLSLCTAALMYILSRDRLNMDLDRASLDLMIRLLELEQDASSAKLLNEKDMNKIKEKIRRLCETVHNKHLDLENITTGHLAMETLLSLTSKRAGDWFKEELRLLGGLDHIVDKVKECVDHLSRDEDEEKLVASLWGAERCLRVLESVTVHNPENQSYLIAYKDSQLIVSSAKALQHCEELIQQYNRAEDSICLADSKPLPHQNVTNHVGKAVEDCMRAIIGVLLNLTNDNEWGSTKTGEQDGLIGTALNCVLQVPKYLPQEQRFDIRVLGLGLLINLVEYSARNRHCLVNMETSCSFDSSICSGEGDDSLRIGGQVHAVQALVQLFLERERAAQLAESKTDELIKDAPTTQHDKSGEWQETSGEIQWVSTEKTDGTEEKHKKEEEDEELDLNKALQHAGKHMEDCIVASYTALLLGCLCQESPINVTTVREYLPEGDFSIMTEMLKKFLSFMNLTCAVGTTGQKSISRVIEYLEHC
Sequence of UniProt Q9UL33 (Q9UL33 whole entry, looked up): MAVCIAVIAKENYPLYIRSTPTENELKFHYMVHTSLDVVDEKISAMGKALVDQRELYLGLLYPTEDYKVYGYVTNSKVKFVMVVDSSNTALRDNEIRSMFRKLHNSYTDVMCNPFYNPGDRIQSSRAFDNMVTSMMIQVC
Sequence of UniProt Q8IY95 (Q8IY95 whole entry, looked up): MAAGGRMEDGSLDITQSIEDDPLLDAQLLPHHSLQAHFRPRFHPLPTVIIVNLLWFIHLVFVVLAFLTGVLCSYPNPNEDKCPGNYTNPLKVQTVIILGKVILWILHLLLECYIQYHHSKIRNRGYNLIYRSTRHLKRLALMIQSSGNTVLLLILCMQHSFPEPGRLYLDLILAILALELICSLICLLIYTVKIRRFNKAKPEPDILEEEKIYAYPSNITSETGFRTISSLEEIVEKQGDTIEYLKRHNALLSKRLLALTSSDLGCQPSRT
Sequence of UniProt Q9UPU5 (Q9UPU5 whole entry, looked up): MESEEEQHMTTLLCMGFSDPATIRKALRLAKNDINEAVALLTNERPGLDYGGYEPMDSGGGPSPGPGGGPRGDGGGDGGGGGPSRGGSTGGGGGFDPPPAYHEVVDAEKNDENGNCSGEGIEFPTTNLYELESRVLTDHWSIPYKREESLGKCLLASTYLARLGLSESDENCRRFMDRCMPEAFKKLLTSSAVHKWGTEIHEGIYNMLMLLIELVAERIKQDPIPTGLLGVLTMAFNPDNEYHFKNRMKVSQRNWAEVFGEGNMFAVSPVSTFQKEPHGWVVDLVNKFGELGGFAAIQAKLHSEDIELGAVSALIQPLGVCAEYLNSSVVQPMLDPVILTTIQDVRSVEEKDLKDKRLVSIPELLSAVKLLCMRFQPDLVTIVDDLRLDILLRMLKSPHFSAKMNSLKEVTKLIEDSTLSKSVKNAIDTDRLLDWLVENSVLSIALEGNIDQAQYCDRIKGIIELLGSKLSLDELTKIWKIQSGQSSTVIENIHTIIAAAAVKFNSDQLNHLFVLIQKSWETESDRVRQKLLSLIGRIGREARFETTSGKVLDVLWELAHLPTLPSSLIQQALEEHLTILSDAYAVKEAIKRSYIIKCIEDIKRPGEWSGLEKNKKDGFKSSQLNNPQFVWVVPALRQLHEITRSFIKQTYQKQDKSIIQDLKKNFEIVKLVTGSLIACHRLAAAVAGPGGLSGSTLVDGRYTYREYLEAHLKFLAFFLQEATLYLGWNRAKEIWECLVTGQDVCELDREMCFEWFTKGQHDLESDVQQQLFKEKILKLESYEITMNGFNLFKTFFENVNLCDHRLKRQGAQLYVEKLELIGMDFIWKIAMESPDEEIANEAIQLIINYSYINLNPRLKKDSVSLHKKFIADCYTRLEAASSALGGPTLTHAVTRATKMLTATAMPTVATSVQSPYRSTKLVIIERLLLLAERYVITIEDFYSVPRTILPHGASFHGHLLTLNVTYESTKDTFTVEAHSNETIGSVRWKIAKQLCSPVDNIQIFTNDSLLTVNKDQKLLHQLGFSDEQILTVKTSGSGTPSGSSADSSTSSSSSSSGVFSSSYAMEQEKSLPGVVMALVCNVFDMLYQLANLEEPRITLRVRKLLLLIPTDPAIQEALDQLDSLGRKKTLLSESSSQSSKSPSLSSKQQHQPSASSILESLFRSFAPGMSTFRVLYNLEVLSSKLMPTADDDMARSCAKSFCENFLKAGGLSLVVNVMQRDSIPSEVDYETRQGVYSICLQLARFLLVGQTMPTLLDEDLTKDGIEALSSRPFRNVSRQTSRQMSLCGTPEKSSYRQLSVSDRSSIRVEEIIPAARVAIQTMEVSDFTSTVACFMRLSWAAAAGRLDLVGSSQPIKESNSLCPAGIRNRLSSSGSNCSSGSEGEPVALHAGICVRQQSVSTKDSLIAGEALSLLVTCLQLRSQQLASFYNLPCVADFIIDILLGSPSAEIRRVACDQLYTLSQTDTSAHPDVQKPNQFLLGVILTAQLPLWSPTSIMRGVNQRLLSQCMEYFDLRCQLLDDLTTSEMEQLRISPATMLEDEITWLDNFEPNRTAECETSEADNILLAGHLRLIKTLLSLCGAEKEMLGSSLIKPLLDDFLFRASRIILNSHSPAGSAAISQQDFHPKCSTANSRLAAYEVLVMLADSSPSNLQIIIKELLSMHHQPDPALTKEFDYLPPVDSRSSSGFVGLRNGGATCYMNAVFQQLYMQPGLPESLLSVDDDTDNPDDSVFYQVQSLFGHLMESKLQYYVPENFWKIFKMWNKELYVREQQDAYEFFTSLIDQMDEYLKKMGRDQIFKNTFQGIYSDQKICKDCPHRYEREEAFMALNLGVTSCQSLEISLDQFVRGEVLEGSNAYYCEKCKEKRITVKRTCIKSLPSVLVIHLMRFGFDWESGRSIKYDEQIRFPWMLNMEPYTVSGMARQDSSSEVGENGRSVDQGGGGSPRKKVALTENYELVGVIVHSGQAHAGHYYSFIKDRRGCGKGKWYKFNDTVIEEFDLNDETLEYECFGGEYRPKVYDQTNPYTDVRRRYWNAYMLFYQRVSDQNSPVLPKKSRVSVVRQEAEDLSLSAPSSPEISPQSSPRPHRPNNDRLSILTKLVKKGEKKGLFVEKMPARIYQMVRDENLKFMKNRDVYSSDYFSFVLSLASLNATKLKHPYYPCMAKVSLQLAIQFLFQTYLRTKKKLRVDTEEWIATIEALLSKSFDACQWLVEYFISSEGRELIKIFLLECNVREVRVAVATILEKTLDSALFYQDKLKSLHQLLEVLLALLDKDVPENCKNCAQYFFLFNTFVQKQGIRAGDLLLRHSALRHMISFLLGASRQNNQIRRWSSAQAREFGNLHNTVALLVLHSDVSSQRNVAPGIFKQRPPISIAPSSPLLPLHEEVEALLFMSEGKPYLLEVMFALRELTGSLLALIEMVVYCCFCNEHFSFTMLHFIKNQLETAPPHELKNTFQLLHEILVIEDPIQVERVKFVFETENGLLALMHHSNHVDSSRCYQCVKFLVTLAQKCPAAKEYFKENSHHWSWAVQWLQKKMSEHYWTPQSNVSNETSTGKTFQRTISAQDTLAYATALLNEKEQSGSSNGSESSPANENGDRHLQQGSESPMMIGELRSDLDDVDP
Sequence of UniProt Q9UK41 (Q9UK41 whole entry, looked up): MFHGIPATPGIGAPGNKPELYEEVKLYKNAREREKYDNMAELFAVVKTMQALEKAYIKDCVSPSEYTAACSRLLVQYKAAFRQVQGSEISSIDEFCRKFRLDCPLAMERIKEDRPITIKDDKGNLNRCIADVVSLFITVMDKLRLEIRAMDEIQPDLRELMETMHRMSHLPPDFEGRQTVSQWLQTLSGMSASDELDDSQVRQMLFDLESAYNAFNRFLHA
Sequence of UniProt A5PLN9 (A5PLN9 whole entry, looked up): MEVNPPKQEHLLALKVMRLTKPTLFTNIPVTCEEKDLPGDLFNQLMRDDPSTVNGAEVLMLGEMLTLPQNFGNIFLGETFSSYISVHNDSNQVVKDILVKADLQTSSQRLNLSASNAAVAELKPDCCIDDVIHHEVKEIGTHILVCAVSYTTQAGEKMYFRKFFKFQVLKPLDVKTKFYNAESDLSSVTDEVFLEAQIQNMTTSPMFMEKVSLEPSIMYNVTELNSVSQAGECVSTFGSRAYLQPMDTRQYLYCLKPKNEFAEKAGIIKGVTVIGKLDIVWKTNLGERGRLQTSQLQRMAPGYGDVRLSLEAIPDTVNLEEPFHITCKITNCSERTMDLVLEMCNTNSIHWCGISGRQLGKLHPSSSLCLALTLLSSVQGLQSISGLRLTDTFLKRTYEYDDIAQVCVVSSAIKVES
Sequence of UniProt O95379 (O95379 whole entry, looked up): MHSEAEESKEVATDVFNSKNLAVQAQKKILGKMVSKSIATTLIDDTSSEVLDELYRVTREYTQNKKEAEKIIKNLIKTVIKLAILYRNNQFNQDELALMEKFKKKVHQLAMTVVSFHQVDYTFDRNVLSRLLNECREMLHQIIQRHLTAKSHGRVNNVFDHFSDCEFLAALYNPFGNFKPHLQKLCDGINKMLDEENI

Target	log2 fold change
TMEM214 (UniProt Q6NUQ4)	-0.015 (inactive)
WDR62 isoform 4 (UniProt O43379)	-0.043 (inactive)
TVP23C (UniProt Q96ET8)	0.419 (active)
TPR (UniProt P12270)	0.067 (inactive)
TMEM263 (UniProt Q8WUH6)	-0.032 (inactive)
TNFRSF8 (UniProt P28908)	0.002 (inactive)
USP24 (UniProt Q9UPU5)	0.016 (inactive)
TYW1 (UniProt Q9NV66)	0.003 (inactive)
WAPL isoform 3 (UniProt Q7Z5K2)	-0.037 (inactive)
VAMP7 (UniProt P51809)	-0.032 (inactive)
UHRF1BP1 (UniProt Q6BDS2)	0.015 (inactive)
VPS50 (UniProt Q96JG6)	-0.045 (inactive)
TRAPPC2L (UniProt Q9UL33)	0.039 (inactive)
UBA1 (UniProt P22314)	-0.025 (inactive)
USP7 (UniProt Q93009)	-0.019 (inactive)
TMEM189-UBE2V1 (UniProt I3L0A0)	-0.017 (inactive)
WRB (UniProt O00258)	0.005 (inactive)
TTI1 (UniProt O43156)	0.1 (inactive)
USP48 isoform 8 (UniProt Q86UV5)	0.067 (inactive)
UBAP1 isoform 4 (UniProt Q9NZ09)	0.005 (inactive)

Target	log2 fold change
WDR11 (UniProt Q9BZH6)	-0.403 (inactive)
TRMT10C (UniProt Q7L0Y3)	-0.043 (inactive)
VARS2, A0A0G2JL52	-0.03 (inactive)
TRAPPC13 isoform 5 (UniProt A5PLN9)	-0.022 (inactive)
UBXN10 (UniProt Q96LJ8)	0.013 (inactive)
U2AF1 isoform 2 (UniProt Q01081)	-0.052 (inactive)
TXNL1 (UniProt O43396)	0.034 (inactive)
TNFAIP8 isoform 4 (UniProt O95379)	0.036 (inactive)
XRCC6 (UniProt P12956)	0 (inactive)
USP9X (UniProt Q93008)	-0.01 (inactive)
VPS28 (UniProt Q9UK41)	-0.039 (inactive)
UXT isoform 2 (UniProt Q9UBK9)	-0.012 (inactive)
TMEM192 (UniProt Q8IY95)	0.071 (inactive)
UBR2 (UniProt Q8IWV8)	0.029 (inactive)
USP3 (UniProt Q9Y6I4)	-0.003 (inactive)
UBE3D (UniProt Q7Z6J8)	0.091 (inactive)
UBXN8 (UniProt O00124)	-0.231 (inactive)
VWA3B isoform 6 (UniProt Q502W6)	-0.237 (inactive)
TMEM120A (UniProt Q9BXJ8)	-0.404 (active)
